# Molecular target: CACNA1S
# Test: pooled miR-30 sensor sort-seq; sequence = guide strand
# Details: shRNA
# Note: reference of the scale not given here.
row,Sequence,sensor-assay potency score (higher = more potent)
1,TTCCAGGAAGTTGTCCACCTGG,-0.276
2,TTGAGGATCATCTCCAGGGTGA,-0.175
3,TTGGACAAGTCGGTGCACCTGA,0.00785
4,TTGGTGATCTTGAAGATCCTCA,0.453
5,TTGAGGTCCAGTCTTCCCCTGT,-0.528
6,TATCTCAGCAAACTGGAGGGGT,-0.123
7,TTCAGCATCTCCACACAGGGTT,0.136
8,ATACTGTACACATTGGCGCTGG,0.068
9,TTTAAGGATCTGATTTCTCATG,-1.14
10,TTCATCAGCATCTCAGTGGTGA,0.298
11,TTGATCTTGAGTGCCGTGCGGA,-0.578
12,TAGTAGTATGCAAAGTTGGTGC,-0.181
13,ATTAGATTCAAACTCATCGATT,-0.846
14,TCTTGTACTCAGTCTCTCCCTG,0.136
15,TTGATCAGCCTCATGACACGGA,0.698
16,TTGTCGAAGTGGAAGTCGCTGT,-0.229
17,TCTGAAGTCCTCAACATCCATG,-1.41
18,TTGAGGACAATCTCCACAGTGA,-0.144
19,TAGTATGCAAAGTTGGTGCCAC,0.194
20,TACACGTAGTAGTAGCCCCTGC,-0.425
21,TACATCTTCATCAGCATCTCAG,-0.408
22,TTGAGCAGGATGTAGTTGCCAC,-0.202
23,TTACCTTCCGTCTTGATCTTGA,0.578
24,TCTAGTTGCTGCTTCTCCCGGA,0.563

# Molecular target: CACNA2D4
# Test: as above
# Details: shRNA
row,Sequence,sensor-assay potency score (higher = more potent)
1,TAATAGTCGAACACCAGGGATT,-1.39
2,TTCCAGAGGAATCTTGGCCTGT,0.14
3,TCTGTGATGCAGTAGATCCAGT,-0.578
4,TATACTTCTCAAACACCGGCTC,-0.108
5,TTGGAGATCAGAATGAACCCGT,0.657
6,TTTGACTTCTGTCGCCTCCTGC,-0.115
7,TTATACTTCTCAAACACCGGCT,-0.014
8,TTGTAATAGTCGAACACCAGGG,-0.554
9,TCGATTGTCTCGGTCCGCCTGG,-0.412
10,TTGTTGTCGATGACGAAGCAGT,-0.871
11,TTTATACCTGGATAGATCCTGA,-0.0984
12,TCAGGTGTCAGGAACTTCCTGT,0.631

# From the OligoGym collection
